Values joined by “and” are separate entries in the source; they are usually repeats but may differ in a detail not shown here. Identical values can stand only once. Inconclusive results are not listed. The source holds several records for some structures; these can differ, active in one and inactive in another. Active and inactive are the calls of the source. How the source made its calls, unless noted: active means hit-call score of the fitted dose curve at least 0.9, where 1 is the maximum; inactive means score below 0.9.
Tests used:
[1] = ATG_TGFb_CIS: Attagene CIS-FACTORIAL HepG2 Assay for human Transforming Growth Factor (TGF) (AID 2282967); settings: HepG2 Attagene CIS TGFb reporter, mRNA transcription; actives raise or lower the signal
Summary of the method: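 Transcript-level reporter readout: HepG2 transfectants, 24 h exposure, RNA to cDNA, reporter-specific PCR, fluorescent primer extension, capillary sizing against ROX standards. Gain- or loss-of-signal relative to DMSO.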

[2] = ATG_VDRE_CIS: Attagene CIS-FACTORIAL HepG2 Assay for human Vitamin D Receptor Element (VDRE) (AID 2282968); settings: HepG2 VDRE cis-reporter transcription, actives raise or lower the signal
Summary of the method: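 Readout is VDRE-driven reporter mRNA reflecting endogenous factor activity in human HepG2 cells, sampled 24 h post-dose. Quantification used labelled RT-PCR products separated by capillary electrophoresis; bidirectional analysis relative to DMSO.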

[3] = target: X-box-binding protein 1 (Homo sapiens) (UniProt P17861); assay: ATG_Xbp1_CIS: Attagene CIS-FACTORIAL HepG2 Assay for human X-box Binding Protein 1 (XBP1) (AID 2282972); settings: HepG2 XBP1 cis-element reporter, Attagene multiplex; actives raise or lower the signal
Summary of the method: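 Changes in reporter transcript abundance, read by RT-PCR and capillary electrophoresis, reflect endogenous transcription factor activity. Transfected HepG2 cells received compound for 24 hours; DMSO defined baseline for bidirectional analysis.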

[4] = target: Nuclear receptor subfamily 1 group I member 3 (Homo sapiens) (UniProt Q14994); assay: ATG_CAR_TRANS: Attagene TRANS-FACTORIAL HepG2 Assay for human Constitutive Androstane Receptor (CAR) (AID 2282969; active means hit-call score of the fitted dose curve at least 0.9, where 1 is the maximum;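 further: activators raise reporter mRNA above DMSO so AC50 marks induction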); settings: HepG2 Attagene TRANS-FACTORIAL CAR reporter
Summary of the method: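 Signal is reporter mRNA induction relative to DMSO, measured 24 h after dosing by RT-PCR with fluorescent primer extension and capillary electrophoresis. Human HepG2 liver cells carried transiently transfected chimeric NR-Gal4/GAL4-UAS reporter constructs.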

[5] = target: Glucocorticoid receptor (Homo sapiens) (UniProt P04150); assay: ATG_GR_TRANS: Attagene TRANS-FACTORIAL HepG2 Assay for human Glucocorticoid Receptor (GR) (AID 2282978; active means hit-call score of the fitted dose curve at least 0.9, where 1 is the maximum;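 further: activators score as hits since higher reporter transcript over DMSO is fitted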); settings: HepG2 Attagene TRANS GR reporter, mRNA transcription
Summary of the method: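 In this trans-factorial format, exogenous NR-GAL4 chimeric proteins in transfected HepG2 cells regulate GAL4-UAS reporter transcription. After 24 h treatment, reporter mRNA induction relative to DMSO is read by RT-PCR and capillary electrophoresis.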

[6] = target: Estrogen receptor (Homo sapiens) (UniProt P03372); assay: ATG_ERa_TRANS: Attagene TRANS-FACTORIAL HepG2 Assay for human Estrogen Receptor alpha (ERa) (AID 2282970; active means hit-call score of the fitted dose curve at least 0.9, where 1 is the maximum); settings: HepG2 Attagene TRANS ERa GAL4 reporter, mRNA
Summary of the method: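 One of 30 multiplexed endpoints from a HepG2 TRANS system, this one reports ERa-Gal4-driven reporter mRNA. Transcripts were quantified 24 hours post-dosing by fluorescent RT-PCR and capillary electrophoresis, with activity scored as induction over DMSO.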

[7] = target: Steroid hormone receptor ERR1 (Homo sapiens) (UniProt P11474); assay: ATG_ERRa_TRANS: Attagene TRANS-FACTORIAL HepG2 Assay for human Estrogen-Related Receptor alpha (ERRa) (AID 2282971; active means hit-call score of the fitted dose curve at least 0.9, where 1 is the maximum); settings: HepG2 Attagene TRANS reporter, ERRa transactivation
Summary of the method: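 HepG2 cells transiently transfected with multiplexed GAL4-UAS reporter units reading chimeric ERRa-Gal4 activity; 24 h compound exposure. Reporter mRNA measured by RT-PCR, 6-FAM labelling, HpaI digest and capillary electrophoresis; gain of signal fitted versus DMSO baseline.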

[8] = target: Estrogen-related receptor gamma (Homo sapiens) (UniProt P62508); assay: ATG_ERRg_TRANS: Attagene TRANS-FACTORIAL HepG2 Assay for human Estrogen-Related Receptor gamma (ERRg) (AID 2282977; active means hit-call score of the fitted dose curve at least 0.9, where 1 is the maximum;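 further: hits increase reporter signal over DMSO so potencies reflect activators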); settings: HepG2 Attagene TRANS reporter, ERRg transactivation
Summary of the method: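 Induction of reporter transcripts through a chimeric NR-Gal4 protein is quantified in transfected human HepG2 liver cells after 24 h chemical exposure, using RT-PCR with capillary electrophoresis detection and DMSO as baseline.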

[9] = ATG_M_19_TRANS: Attagene TRANS-FACTORIAL HepG2 Assay for M19 Transcription Factor (Internal Marker) (AID 2282974; active means hit-call score of the fitted dose curve at least 0.9, where 1 is the maximum); settings: HepG2 Attagene TRANS-FACTORIAL M19 internal marker reporter
Summary of the method: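 Cells: human HepG2, transiently transfected with multiplexed reporter transcription units. Exposure: 24 h. Detection: RT-PCR of reporter mRNA with capillary electrophoresis. Analysis: gain-of-signal vs DMSO.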

Measured: AC50

Estrogen-related receptor gamma (Homo sapiens), sequence (P62508 whole entry, looked up, the tested form may be a part): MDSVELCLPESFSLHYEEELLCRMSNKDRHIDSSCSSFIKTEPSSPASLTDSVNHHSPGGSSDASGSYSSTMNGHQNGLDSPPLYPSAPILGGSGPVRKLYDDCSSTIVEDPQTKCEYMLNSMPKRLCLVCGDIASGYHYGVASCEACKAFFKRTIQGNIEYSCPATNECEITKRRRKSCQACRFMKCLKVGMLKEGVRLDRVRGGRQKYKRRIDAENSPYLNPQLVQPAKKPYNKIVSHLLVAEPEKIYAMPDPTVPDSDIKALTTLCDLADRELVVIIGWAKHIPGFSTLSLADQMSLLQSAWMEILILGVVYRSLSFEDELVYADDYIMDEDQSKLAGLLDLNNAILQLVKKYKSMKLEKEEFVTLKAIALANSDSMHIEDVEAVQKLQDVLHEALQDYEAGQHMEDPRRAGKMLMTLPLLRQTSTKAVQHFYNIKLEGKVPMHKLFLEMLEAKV
Nuclear receptor subfamily 1 group I member 3 (Homo sapiens), sequence (Q14994 whole entry, looked up, the tested form may be a part): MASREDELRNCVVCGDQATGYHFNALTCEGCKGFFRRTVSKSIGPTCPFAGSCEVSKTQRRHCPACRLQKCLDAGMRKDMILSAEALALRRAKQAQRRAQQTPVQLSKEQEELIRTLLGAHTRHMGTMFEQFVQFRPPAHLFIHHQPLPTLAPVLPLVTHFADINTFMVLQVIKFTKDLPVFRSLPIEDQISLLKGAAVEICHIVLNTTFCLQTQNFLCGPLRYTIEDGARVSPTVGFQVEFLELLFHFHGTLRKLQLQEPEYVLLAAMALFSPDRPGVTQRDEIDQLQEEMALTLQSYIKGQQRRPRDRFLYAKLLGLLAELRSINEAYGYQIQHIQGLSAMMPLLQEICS
Estrogen receptor (Homo sapiens), sequence (P03372 whole entry, looked up, the tested form may be a part): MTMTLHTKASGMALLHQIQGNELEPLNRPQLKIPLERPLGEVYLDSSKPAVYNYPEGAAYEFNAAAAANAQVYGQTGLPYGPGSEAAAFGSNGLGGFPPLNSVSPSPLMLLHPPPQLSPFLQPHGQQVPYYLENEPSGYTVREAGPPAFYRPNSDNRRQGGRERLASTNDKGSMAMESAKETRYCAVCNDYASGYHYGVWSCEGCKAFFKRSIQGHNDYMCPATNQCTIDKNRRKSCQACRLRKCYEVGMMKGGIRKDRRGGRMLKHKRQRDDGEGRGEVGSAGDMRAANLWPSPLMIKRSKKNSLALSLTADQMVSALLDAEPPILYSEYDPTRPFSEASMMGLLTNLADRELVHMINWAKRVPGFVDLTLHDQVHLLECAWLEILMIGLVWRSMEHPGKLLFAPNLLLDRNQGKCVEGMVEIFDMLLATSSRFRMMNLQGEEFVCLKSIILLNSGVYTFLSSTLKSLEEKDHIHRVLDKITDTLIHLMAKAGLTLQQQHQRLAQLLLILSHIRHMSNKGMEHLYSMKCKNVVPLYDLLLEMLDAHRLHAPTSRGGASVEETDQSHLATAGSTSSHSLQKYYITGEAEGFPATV
Glucocorticoid receptor (Homo sapiens), sequence (P04150 whole entry, looked up, the tested form may be a part): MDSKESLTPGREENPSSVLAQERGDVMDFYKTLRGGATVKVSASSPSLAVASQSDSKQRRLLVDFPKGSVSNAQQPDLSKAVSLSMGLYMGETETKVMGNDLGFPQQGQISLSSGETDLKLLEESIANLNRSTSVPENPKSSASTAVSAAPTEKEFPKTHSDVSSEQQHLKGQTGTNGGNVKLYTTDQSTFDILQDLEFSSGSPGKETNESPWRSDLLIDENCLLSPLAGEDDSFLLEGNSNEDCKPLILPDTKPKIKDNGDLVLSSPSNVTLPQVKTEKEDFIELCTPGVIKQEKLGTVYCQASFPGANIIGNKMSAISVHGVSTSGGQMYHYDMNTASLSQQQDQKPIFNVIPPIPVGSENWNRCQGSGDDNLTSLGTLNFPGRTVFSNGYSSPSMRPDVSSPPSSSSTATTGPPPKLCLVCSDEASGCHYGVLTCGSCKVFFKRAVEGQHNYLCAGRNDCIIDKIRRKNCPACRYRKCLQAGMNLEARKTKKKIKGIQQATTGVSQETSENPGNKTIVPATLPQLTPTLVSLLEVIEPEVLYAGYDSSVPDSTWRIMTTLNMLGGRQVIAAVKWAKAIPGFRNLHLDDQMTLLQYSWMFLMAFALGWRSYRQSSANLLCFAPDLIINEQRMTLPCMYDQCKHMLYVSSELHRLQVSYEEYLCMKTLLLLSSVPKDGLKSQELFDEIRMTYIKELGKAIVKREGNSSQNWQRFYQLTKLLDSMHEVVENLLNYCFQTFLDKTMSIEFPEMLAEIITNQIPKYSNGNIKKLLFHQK
Steroid hormone receptor ERR1 (Homo sapiens), sequence (P11474 whole entry, looked up, the tested form may be a part): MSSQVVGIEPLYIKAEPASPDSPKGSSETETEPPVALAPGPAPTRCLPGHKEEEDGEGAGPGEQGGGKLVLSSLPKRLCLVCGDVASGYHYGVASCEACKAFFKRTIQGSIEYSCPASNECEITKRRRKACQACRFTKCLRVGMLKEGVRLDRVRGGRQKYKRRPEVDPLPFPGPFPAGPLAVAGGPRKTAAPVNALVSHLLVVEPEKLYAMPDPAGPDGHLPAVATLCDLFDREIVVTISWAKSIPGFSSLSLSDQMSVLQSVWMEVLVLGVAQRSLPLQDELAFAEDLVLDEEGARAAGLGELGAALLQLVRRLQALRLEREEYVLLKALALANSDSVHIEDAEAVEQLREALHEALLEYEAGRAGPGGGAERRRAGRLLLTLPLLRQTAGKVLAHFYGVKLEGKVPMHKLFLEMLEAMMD
X-box-binding protein 1 (Homo sapiens), sequence (P17861 whole entry, looked up): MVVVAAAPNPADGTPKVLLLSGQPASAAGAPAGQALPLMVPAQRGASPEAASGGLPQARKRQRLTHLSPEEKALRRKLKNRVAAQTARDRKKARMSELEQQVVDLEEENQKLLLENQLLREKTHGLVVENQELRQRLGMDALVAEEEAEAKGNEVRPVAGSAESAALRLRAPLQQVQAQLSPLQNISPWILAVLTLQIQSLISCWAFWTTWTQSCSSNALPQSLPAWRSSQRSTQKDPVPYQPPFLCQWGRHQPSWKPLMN

Cc1ccc(C(C)C)cc1
inactive: [1] | [2] | [3]

c1ccc2n[nH]nc2c1
inactive: [1] | [4] | [3] | [5]

CCCC(=O)OCCC(C)C
inactive: [1] | [2] | [6] | [3]

CO[C@H]1/C=C/O[C@@]2(C)Oc3c(C)c(O)c4c(O)c(c(/C=N/N5CCN(C)CC5)c(O)c4c3C2=O)NC(=O)/C(C)=C\C=C\[C@H](C)[C@H](O)[C@@H](C)[C@@H](O)[C@@H](C)[C@H](OC(C)=O)[C@@H]1C
active: [2] 1.38 µM
inactive: [1] | [2] | [7] | [3]

Cc1occc1C(=O)Nc1ccc(C(=O)N2CCC(F)(F)/C(=C\C(=O)N3CCC(N4CCCCC4)CC3)c3ccccc32)cc1
active: [1] 49.8 µM | [2] 34.5 µM | [3] 51.2 µM
inactive: [6] | [5]

CC1(C)NC(=O)N(c2ccc([N+](=O)[O-])c(C(F)(F)F)c2)C1=O
inactive: [1] | [2] | [7] | [3] | [8]

CCCCCCCC[Si](OCC)(OCC)OCC
inactive: [1] | [2] | [3] | [5]
active: [2] 169 µM

CC(C)(c1cc(Br)c(O)c(Br)c1)c1cc(Br)c(O)c(Br)c1
inactive: [4] | [7] | [8] | [5]
active: [1] 49 µM and 58 µM | [2] 22.1 µM and 22.6 µM | [3] 45.9 µM and 42.9 µM

COc1ccc2cc(S(=O)(=O)N[C@H](CC(=O)N[C@H](Cc3ccc(CN4[C@H](C)CCC[C@@H]4C)cc3)C(=O)N(C)C(C)C)c3ccc4c(c3)OCO4)ccc2c1
inactive: [1] | [2] | [5]
active: [6] 11 µM | [3] 11 µM

O=C(O)c1ccccc1-n1cc(C(=O)O)c(=O)c2cc(Nc3c(F)cc(F)cc3Cl)c(Cl)cc21
inactive: [1] | [2] | [6] | [3] | [5]

COc1cccc([C@H](O)C2CCN(CCc3ccc(F)cc3)CC2)c1OC
inactive: [1] | [2] | [6] | [3] | [5]

Cc1oc2c(NC(=O)c3c(Cl)cccc3Cl)cccc2c1C(C)(C)O
inactive: [1] | [3] | [5]
active: [2] 4.01 µM

NC(=O)c1nc(-c2cccc(-c3cc(F)ccc3OCC(F)(F)C(F)(F)F)c2)n[nH]1
inactive: [1] | [9] | [8] | [5]
active: [2] 13.7 µM | [3] 44.6 µM

CN1C(=O)N(c2ccccc2Br)Cc2cnc(Nc3ccc4c(c3)OCC(CO)O4)nc21 (centres undefined)
inactive: [1] | [7] | [5]
active: [2] 4.14 µM | [3] 9.79 µM

Oc1ccc2ccccc2c1
inactive: [1] | [2] | [3] | [5]

CCCCCCCCCCCCO
inactive: [1] | [2] | [4] | [6] | [3]

CC(C)(O)c1ccc(CNC(=O)c2cccnc2Oc2ccc3nonc3c2)cc1
active: [2] 33.2 µM | [5] 48.6 µM
not listed: [8] | [9]
inactive: all other assays above

CC(=O)N1CCN(c2ccc(OC[C@H]3CO[C@](Cn4ccnc4)(c4ccc(Cl)cc4Cl)O3)cc2)CC1
inactive: [1] | [6] | [5]
active: [2] 8.88 µM | [3] 18.3 µM

Oc1ccccc1
inactive: [1] | [4] | [3]

CC(C)(C)c1csc(-c2cc3cc(OCc4ccccc4CC(=O)O)ccc3o2)n1
active: [2] 14.1 µM | [3] 50.2 µM
inactive: [1] | [6] | [5]

Cc1ccc2oc(CN(Cc3ccccc3)C(=O)Nc3c(F)cc(F)cc3F)c(-c3ccc(Cl)cc3)c2c1
inactive: [1] | [2] | [7] | [3] | [5]

CCCCCCCCOc1ccc(C(=O)c2ccccc2)c(O)c1
not listed: [5] | [9]
inactive: all other assays above

— PubChem BioAssay (EPA / NIEHS)
